Screening data (PubChem)
FXIIa inh mix – inhibitors of human coagulation factor XIIa, pooled mixtures; P00748; purified FXIIa, fluorogenic substrate; inhibition, % at 5 µM; actives 0.2% (n = 62,000); AID 684
DAT uptake mod – modulates human dopamine transporter uptake under cocaine | Q01959 | LLC-PK1 hDAT cells, [14C]-dopamine uptake with cocaine IC80; actives deviate in either direction | B-score at 10 µM | actives 1.3% (n = 110,000);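 active = Z score or B-score, a plate-position-corrected score, falls beyond the plate's 99.7% confidence bounds, in either direction; inactive = both scores lie inside the 99.7% bounds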
M1 antag – antagonists of rat M1 muscarinic receptor; P08482; AID 628; CHO-M1 cells, Fluo-4 calcium, ACh EC80 antagonist mode; stronger effect = lower value; actives 3.4% (n = 64,000); B-score at 10 µM;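 active = calcium fluorescence response, raw or row-and-column corrected B-score, differing from the plate sample mean either way at a set confidence level, mostly lower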
FXIa mix inh – blocks human factor XIa in pooled compound mixtures. inhibition, % at 5 µM. purified FXIa, fluorogenic substrate. actives 0.19% (n = 62,000). P03951;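 note: each value is inhibition by a whole ten-compound pool holding the compound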
Target sequence (P03951 19-387 limits assumed): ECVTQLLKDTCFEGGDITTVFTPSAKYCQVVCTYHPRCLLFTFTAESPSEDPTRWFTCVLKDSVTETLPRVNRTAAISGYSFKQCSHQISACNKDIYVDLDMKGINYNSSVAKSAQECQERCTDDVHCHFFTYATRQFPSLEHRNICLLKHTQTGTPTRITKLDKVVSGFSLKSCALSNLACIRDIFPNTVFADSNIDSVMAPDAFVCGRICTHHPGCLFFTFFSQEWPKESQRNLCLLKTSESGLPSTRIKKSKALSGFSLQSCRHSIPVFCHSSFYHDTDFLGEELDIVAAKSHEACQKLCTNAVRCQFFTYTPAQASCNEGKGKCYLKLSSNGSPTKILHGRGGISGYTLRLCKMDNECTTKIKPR
Target sequence (P03951 388-625 limits assumed): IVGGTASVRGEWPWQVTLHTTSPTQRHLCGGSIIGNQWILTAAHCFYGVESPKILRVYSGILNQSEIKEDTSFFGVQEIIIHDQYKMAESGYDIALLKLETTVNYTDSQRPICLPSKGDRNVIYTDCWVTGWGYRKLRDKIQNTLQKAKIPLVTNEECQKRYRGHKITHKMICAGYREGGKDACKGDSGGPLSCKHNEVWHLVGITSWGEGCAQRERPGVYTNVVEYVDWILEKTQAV
D1 allo mod – D1 dopamine receptor (human) allosteric modulation; AID 641; HEK293 D1, CRE-luciferase, dopamine EC30 potentiation; actives deviate in either direction; actives 5.9% (n = 58,000); B-score at 10 µM;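 active = luminescence count or its row- and column-corrected plate score outside the 99.7% band of the plate's sample wells, on either side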
M1 ag – M1 muscarinic receptor agonism; CHO-M1 cells, Fluo-4 calcium fluorescence, agonist mode; stronger effect = higher value; B-score at 10 µM; actives 3% (n = 64,000);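 active = fluorescence rise, raw or as B-score row- and column-corrected plate score, outside the 99.7% band of its plate's samples, either direction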
Numbers stand for hits; – = inactive; · = no result shown. Compounds with a hit are over-represented: about 7.4% of the library has one in this group of screens. Cut-off read from the data, not from the text of the source, unless noted: active = inhibition above about 20% (passing the limit was not always enough); inactive = the rest.

SMILES	FXIIa inh mix	DAT uptake mod	M1 antag	FXIa mix inh	D1 allo mod	M1 ag
Cc1cc(=O)[nH]c(SCC(=O)Nc2ccccc2C#N)c1C#N	·	–	·	·	·	·
C/C(=C\C(=O)c1ccc(C)cc1)Nc1cccc(O)c1	–	·	–	–	–	–
Cc1cc(NC(=O)C2CCCCC2)n(-c2nc3ccccc3[nH]2)n1	·	–	·	·	·	·
CCCc1nc(SC2CCCC2)c2c(=O)n(C)c(=O)n(C)c2n1	–	–	–	–	–	–
CCOc1ccc(NC(=O)c2cc3n(n2)C(C(F)(F)F)CC(c2ccco2)N3)cc1 (stereo not given)	–	–	–	–	-7.5	–
O=C1C(Cl)=C(N2CCCCC2)C(=O)N1c1ccccc1Cl	–	–	–	22	–	–
CCCc1[nH][nH]c(=O)c1C(c1cccc(Cl)c1)C(C#N)C#N (stereo not given)	–	-9.4	–	–	·	–
CN1CCN(S(=O)(=O)c2ccc(NC(=O)c3csc4ccccc34)cc2)CC1	–	–	–	–	-1.9	–
C=C(C)Cn1c(SCCCO)nc2c1c(=O)[nH]c(=O)n2C	–	–	–	–	–	–
Cc1nc(Nc2ccncc2)c2oc3ccccc3c2n1	–	–	-2.9	–	–	22
CCN(C(=O)c1cc2cc3ccc(C)cc3nc2o1)c1ccc(OC)cc1	–	–	–	–	–	–
CC(=O)Nc1c(-c2ccc(F)cc2)nc2ccccn12	–	–	–	–	–	–
Nc1nc(CSc2ncccn2)nc(Nc2ccccc2)n1	·	–	·	·	·	·
CCOC(=O)c1ccc(N2C(=O)C3CC=CCC3C2=O)cc1 (stereo not given)	–	7.9	–	–	–	–
O=C(CCCCn1c(=O)c2ccccc2n(CC(=O)Nc2ccc(F)cc2)c1=O)NCc1ccco1	–	–	–	–	–	–
CCN(CC)C(=O)c1sc(NC(=O)c2ccc3c(c2)OCO3)c(C#N)c1C	·	–	·	·	·	·
O=C(/C=C/Nc1ccc(F)cc1)c1ccco1	–	–	–	–	-7.3	–
Nc1ccccc1-c1nc2ccccc2[nH]1	–	–	–	–	–	–
CCC(C)(CC(=O)N(C)CCC#N)c1ccccc1 (stereo not given)	–	–	–	–	·	–
Cn1nc(C(C)(C)C)cc1C(=O)NCc1ccc(N2CCCC2=O)cc1	–	–	–	–	·	–
CCn1cc(C(=O)NCC2CCCO2)c(=O)c2cc(S(=O)(=O)N3CCC(C)CC3)ccc21 (stereo not given)	–	–	–	–	-4.8	–
Cc1ccc[n+](-c2nc3ccccc3nc2C(=C=[N-])C#N)c1	·	–	·	·	·	·
Cc1cc(C)c2nc(Nc3nc(C)cc(=O)[nH]3)nc(C)c2c1	–	·	–	–	-3.6	–
CCC(C(=O)NCc1ccco1)N(C(=O)CNS(=O)(=O)c1ccccc1)C1CCCCC1 (stereo not given)	·	4.5	·	·	·	·
N=c1c2c(n(Cc3ccc(F)cc3)c3c1CCC3)CCC2	–	-5.2	–	–	–	–
SMILES	FXIIa inh mix	DAT uptake mod	M1 antag	FXIa mix inh	D1 allo mod	M1 ag
Cc1cc(N2C(=O)C3CC=CC(C)C3C2=O)no1 (stereo not given)	·	-9.4	·	·	·	·
CCN(CC)c1ccc(NC(=O)c2[nH]c(C)c(C(C)=O)c2C)c(C)c1	–	–	–	–	–	–
Cc1ccccc1C(=O)Oc1ccccc1C(=O)N1CCOCC1	·	–	·	·	·	·
COC(=O)c1sccc1NC(=O)CSc1ccccc1NS(=O)(=O)c1ccc(Br)cc1	·	–	·	·	·	·
NC(=O)c1sc2nc(-c3ccco3)ccc2c1N	·	–	·	·	·	·
CC(=O)Nc1sc2c(c1CN1CCN(c3ccc(F)cc3)CC1)CCCC2	·	–	·	·	·	·
CC1CCCCN1C(=O)Cc1ccc(F)cc1 (stereo not given)	–	-8	–	–	–	–
CCOC(=O)C1=C(COc2ccccc2)NC(=O)NC1c1ccc2ccccc2c1 (stereo not given)	·	–	·	·	·	·
CCOC(=O)N1CCN(C(=O)Cn2cc3c(n2)CCCC3)CC1	–	-7.9	–	–	–	-3.2
Cc1cc(Nc2cc(Cl)nc(Sc3ccc(NC(=O)C4CC4)cc3)n2)n[nH]1	·	-2.6	·	·	·	·
Cc1csc(Sc2nc3c(c(=O)[nH]c(=O)n3C)n2CCCc2ccccc2)n1	–	–	–	–	–	–
CC(C)c1ccc(-c2c(C#N)c(N)nc3c2CCCCC3)cc1	·	–	·	·	·	·
